HEK293 tox – cytotoxic compounds in HEK 293 cells; Potency, µM (top dose mostly 115 µM), usual class: inhibitors; 94,000 tested, 6.6% active; AID 1345083; HEK 293 viability, ATP luminescence (CellTiter-Glo), 48-72 h; further: nearly all actives have a fitted effect of over 60% in size
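Pintool-delivered compounds were incubated with HEK 293 cells (250 cells/well) at 37 degree Celsius for 48 or 72 hr. ATP-dependent luminescence (CellTiter-Glo) then reported remaining viable cells.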
hNpr1 antagonist – antagonists of human natriuretic peptide receptor Npr1. P16066. 76,000 tested, 1.6% active. Potency, µM (titrated, usually from 46.3 µM), usual class: inhibitors. HEK293 hNpr1 GloSensor cGMP, ANP-stimulated luminescence; calls by dose curve; further: nearly all actives have a fitted effect of over 60% in size
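HEK293 cells stably expressing human Npr1 and cGMP GloSensor pGS-40F, loaded 2 h with 2% GloSensor reagent, given compound 30 min at room temperature. Luminescence read before and 20 min after 0.1 nM hNppA.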
GPT2 inh – blocks human glutamate pyruvate transaminase 2; Q8TD30; Recombinant GPT2, coupled pyruvate oxidase/HRP Amplex Red fluorescence; Potency, µM (doses to about 57.7 µM), usual class: inhibitors; 100,000 tested, 0.25% active; further: nearly all actives have a fitted effect of over 60% in size
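GPT2 10ng/uL, a-KG 250uM, L-Ala 2mM, HEPES pH7.5 + 0.0001% Tween; 30 min RT. Then Amplex mix (PO/HRP/ThPP), 30 min RT dark, fluorescence. AOA 50uM used as positive control.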
3T3 cytotox – NIH 3T3 cell cytotoxicity. NIH 3T3 viability, CellTiter-Glo ATP luminescence, 48-72 h. Potency, µM (doses to about 96.7 µM), usual class: inhibitors. 94,000 tested, 4.3% active. AID 1345082; further: nearly all actives have a fitted effect of over 55% in size
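NIH 3T3 cells at 400 cells/well received 23 nL of compound by pintool and were incubated 48 or 72 h at 37 °C. Viability was read as ATP-coupled CellTiter-Glo luminescence.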
Luciferase inh – blocks purified firefly luciferase enzyme activity; P08659; purified P. pyralis luciferase, luminescence, biochemical; Potency, µM (top dose mostly 115 µM), usual class: inhibitors; 76,000 tested, 2.5% active; further: nearly all actives have a fitted effect of over 65% in size
Target sequence (P08659 whole entry, looked up): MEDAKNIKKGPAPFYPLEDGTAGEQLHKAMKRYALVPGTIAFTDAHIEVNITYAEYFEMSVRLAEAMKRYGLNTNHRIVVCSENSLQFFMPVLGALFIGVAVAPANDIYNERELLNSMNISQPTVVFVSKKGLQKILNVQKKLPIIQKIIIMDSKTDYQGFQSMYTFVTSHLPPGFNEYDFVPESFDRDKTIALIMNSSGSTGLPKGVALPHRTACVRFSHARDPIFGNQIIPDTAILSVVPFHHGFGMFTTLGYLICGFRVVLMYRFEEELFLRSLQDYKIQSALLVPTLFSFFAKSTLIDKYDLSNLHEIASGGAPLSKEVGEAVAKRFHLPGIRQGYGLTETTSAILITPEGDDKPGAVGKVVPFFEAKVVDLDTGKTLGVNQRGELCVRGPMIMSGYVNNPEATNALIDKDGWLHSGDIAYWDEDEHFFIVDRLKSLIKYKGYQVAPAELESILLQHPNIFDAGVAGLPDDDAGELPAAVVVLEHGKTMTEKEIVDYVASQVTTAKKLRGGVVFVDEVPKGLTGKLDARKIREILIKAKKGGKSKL
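Cell-free enzyme assay, 10nM P. pyralis luciferase, luciferin and ATP each at 10uM. Inhibition profiled over a 6-point titration, read as luminescence.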
Numbers stand for hits; n = inactive; u = inconclusive; x = no result shown; [ ] = another dose, or the depositor's remark. Most compounds without a hit are left out; they make up all but 10% or so of the library. Unless noted, the call rests on the fitted dose curve; in most records, active means well fitted curve in the direction sought with a large enough effect; inconclusive means small, poorly fitted or top-dose-only effect, or another doubt; inactive means no such curve, though single readings can be large; an effect the other way counts as inactive or inconclusive.

SMILES	HEK293 tox	hNpr1 antagonist	GPT2 inh	3T3 cytotox	Luciferase inh
CC(=O)Nc1ccc(CN2CCC3(CC2)CC(c2cccnc2)=NO3)cc1	n	n	n	n	n
COc1ccc(-c2nc(CN3CCC(CO)CC3)c(C)o2)c2ccccc12	20µM	n	n[11.5 µM]	u	n
O[C@H]1[C@H](NCc2ccc(OC(F)(F)F)cc2)[C@H]2CO[C@H](O2)[C@@H]1N1CCC(Cc2ccccc2)CC1	45µM	u	n	u	n
O=C1COc2ccc(-c3ccsc3)nc2CN1Cc1ccccc1F	100µM	n	n	u	n
CCCOC(=O)N1CCC(C(=O)Nc2cccc(-c3cccc(F)c3)c2)CC1	45µM	u	n	u	n
COc1ccc(-c2cn3c(n2)CO[C@@H](CNCc2ccc(Cl)cc2)C3)cc1	89µM	u	n	100µM	63µM
O=C1COc2ccc(-c3ccccc3)nc2CN1Cc1ccccc1F	u	n	n	u	n
COc1ccccc1-c1cnc(Nc2cccc(N[S+](C)(=O)[O-])c2)c2c1CCO2	39.8µM	31.6µM	n	20µM	u
CCc1ccccc1S(=O)(=O)N1CCCC(Cn2c(C3CC3)nc3cccnc32)C1 (centres undefined)	40µM	n	n	u	n
COc1ccc(OC)c(NC(=O)c2ccc3c(c2)C(O)CCCCCN3C)c1 (centres undefined)	u	u	n	u	n
CC(c1nccs1)N(C)C(=O)c1csc2nc(-c3ccccc3Cl)cn12 (centres undefined)	22µM	n	n	50µM	u
CC(C)(C)c1nnc2ccc(C(=O)NCc3cccc(Cl)c3)cn12	u	x	n	u	x
O=C(NCc1ccccc1Cl)C1CCN(C(=O)c2ncn3c2COC(c2ccc(F)cc2)C3)CC1 (centres undefined)	n	n	n	n	u
COc1ccc(NC(=O)O[C@@H]2C=C[C@H](c3c(C)nn(-c4ccc(F)cc4)c3C)C2)cc1	u	n	n	u	u
O=C(NCc1ccccc1)c1ccccc1OC1CN(Cc2ccc(F)c(F)c2)C1	u	n	n	39.8µM	n
Cc1noc(C)c1-c1cccc(CCOc2cnc3c(ccn3CC(=O)O)c2)c1	u	n	n	50µM	n
COc1cccc([S+](=O)([O-])NC2CCCN(c3ccc4nnc(C)n4n3)C2)c1 (centres undefined)	n	x	x	n	x
Cc1cc(Cn2cc3c4c(cccc42)[C@H](CC(C)C)N[C@H](C(=O)NC(C)C)C3)no1	45µM	n	n	50µM	n
O=C(c1cc(F)ccc1Cl)N1CCC(n2cc(-c3nc(-c4ccccc4)no3)nn2)C1 (centres undefined)	u	12.6µM	n	u	u
Cc1nnc2ccc(N3CCN(S(=O)(=O)c4ccccc4)CC3)nn12	n	x	x	u	x
COC(=O)[C@@H]1Cc2c([nH]c3ccccc23)[C@H]2C[C@@H](NCCNC(C)=O)C[C@@H](c3ccc(-c4ccccc4)cc3)N21	40µM	n	n	u	n
COc1ccc(Nc2ccnc(N3CCCC(C(=O)N4CCN(C(C)=O)CC4)C3)n2)cc1 (centres undefined)	n	x	n	u	x
CC(=O)Nc1ccc(NC(=O)c2cc3sc(C)c(CN4CCCCC4)c3[nH]2)cc1	u	n	n	u	n
COc1ccc(C(=O)Nc2ccc([C@H]3OCC(=O)N[C@@H]3CO)cc2)cc1OC	n	n	n	n	n
Cc1ccc(-c2cn3c(n2)CO[C@@H](CNC(C)C)C3)cc1	u	n	n	u	40µM
O=C(NC1CCCCC1)N1Cc2[nH]cnc2C[C@H]1c1nc(-c2cccc([N+](=O)[O-])c2)no1	n	n	n	u	n
CC1=C[C@@H](CNC(=O)CN(C)C)[C@H](C(C)C)C[C@H]1Cc1nc2ccccc2[nH]1	u	n	n	100µM	n
COc1ccccc1-c1cccc(C(=O)N2CCN(C(=O)c3ccc(Cl)nc3)CC2)c1	u	x	n	n	x
CCc1nc2c(c(-c3ccc(Cl)cc3)n1)CCN([S+](=O)([O-])c1ccccc1)CC2	35µM	n	n	u	n

Screening data deposited in PubChem by National Center for Advancing Translational Sciences (NCATS).
